Measured values: PubChem BioAssay (NCI)
Where “and” joins values, the source holds several entries; their conditions need not be identical. Equal entries are not always repeated. About 83,000 compounds went through this panel and 20% of them were active in at least one assay; those are over-represented in the sample as a whole.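 Step 1: grow cells in 96-well plates. Step 2: add test compound at a single concentration. Step 3: incubate 48 h. Step 4: record percent growth.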 Unmarked numbers belong to inactive results. Calls of active or inactive are those of the source. How the source made its calls: active means growth percent below 10; inactive means the rest.

Tested on: MDA-MB-468 breast
Experiment: NCI-60 one-dose screen, 48 h (100 = growth as untreated, 0 = no growth, -100 = all killed)
Conditions: 10 µM unless noted

| SMILES | growth |
| --- | --- |
| COC(=O)[C@]12CC[C@@H](C(/C=C/c3cccnc3)=N/O)[C@@H]1[C@H]1CC[C@@H]3[C@@]4(C)CC(=C/c5cccnc5)/C(=N/O)C(C)(C)[C@@H]4CC[C@@]3(C)[C@]1(C)CC2 | 13.1% |
| OC(c1ccc(Cl)cc1)(c1ccc(Cl)cc1)C(O)(c1ccc(Cl)cc1)c1ccc(Cl)cc1 | 12.6% |
| Cc1cc(C)n(Cc2cc(C(C)(C)C)cc(C(C)(C)C)c2)c(=O)c1C#N | 97.4% |
| O=C1NC(=O)C(c2ccc(Cl)cc2Cl)N1 (stereo unspecified) | 106% |
| CCOC(=O)c1c(Nc2ccccc2)nn2c(-c3ccco3)c(C#N)cnc12 | 89.4% |
| COC1=C(OC)C(=O)c2ccccc2C1=O | -34% (active) |
| COc1c(-c2cc(-c3ccc(C)o3)[nH]c(=O)n2)c(O)cc2occc12 | 25.8% |
| Nc1c(C(=O)O)[nH]c(=O)[nH]c1=O | 103% |
| Nc1ccc(N=Nc2ccc(S(=O)(=O)O)cc2)cc1S(=O)(=O)O | 150% and 75.5% |
| Cc1sc2nc(N3CCCCC3)[nH]c(=O)c2c1C | 96.6% |
| Cn1c(=O)c2c(c3ccccc31)OC(N)=C(C#N)C21C(=O)c2ccccc2C1=O | 96.4% |
| CC(O)c1cc2ccccc2c(=O)o1 (stereo unspecified) | 98.7% |
| O=C(N/N=C/c1ccccc1O)Nc1nn[nH]n1 | 97.6% |
| O=C1N(C[P+](c2ccccc2)(c2ccccc2)c2ccccc2)CCCN1C[P+](c1ccccc1)(c1ccccc1)c1ccccc1 | 105% |
| C=C(C)[C@@H]1CC[C@]2(COC)CC[C@]3(C)[C@H](CC[C@@H]4[C@@]5(C)CCCNC(C)(C)[C@@H]5CC[C@]43C)[C@@H]12 | -50.5% (active) |
| CC(C)CC(NC(=O)CN(Cc1ccccc1)S(C)(=O)=O)C(=O)O (stereo unspecified) | 99.6% |
| Nc1c(C(=O)Nc2ccccc2)sc2nc3c(cc12)CN(CCc1ccccc1)CC3 | 107% |
| CCCOc1nc(SCCC)nc2c1cnn2-c1ccccc1 | 106% |
| Cc1ccc(CNS(=O)(=O)/N=C2\NC(=O)NC2=C(Cl)Cl)cc1 | 1.67% (active) |
| C=C1C(=O)O[C@H]2[C@H]1CC/C(COC(=O)CCCCC(=O)OC/C1=C/CC[C@@]3(C)O[C@H]3[C@H]3OC(=O)C(=C)[C@@H]3CC1)=C\CC[C@@]1(C)O[C@@H]21 | 45.5% |
| Cc1nc(Nc2ccc(S(=O)(=O)Nc3cc(C)on3)cc2)c2ccccc2n1 | 104% |
| COc1cc(C)ccc1Oc1nc(Nc2ccc(N3CCOCC3)cc2)ncc1NC(=O)Nc1cc(C(F)(F)F)cc(C(F)(F)F)c1 | 72.8% |
| O=C1/C(=C/C=C/c2ccco2)SC(=S)N1C1CCCCC1 | 43.4% |
| Cc1cc(C(=O)O)c(C)cc1C(=O)O | 96.6% |
| NC(N)=N/N=C/CO | 107% |
| O=C(COc1cccc(/C=C2\Cc3ccc(Cl)cc3C2=O)c1)Nc1nccs1 | 21.9% |
